Compounds without any hit were thinned out: in the full panel of roughly 83,000, 20% have a hit.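 Step 1: grow cells in 96-well plates. Step 2: add test compound at a single concentration. Step 3: incubate 48 h. Step 4: record percent growth.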 Unmarked numbers belong to inactive results. The source made the active and inactive calls.
What follows are molecules tested on TK-10 renal (assay: NCI-60 one-dose screen, 48 h (100 = growth as untreated, 0 = no growth, -100 = all killed)). Details: 10 µM unless noted.
Protocol: Growth inhibition of the TK-10 human tumor cell line is measured as a screen for anti-cancer activity. Cells are grown in 96 well plates and exposed to the test compound for 48 hours. Compounds are tested at a single concentration, which is 10^-5 M for most compounds. The reported endpoint is percent growth (GI% or GIPRCNT), where numbers from 0 - 100% represent growth inhibition, and numbers from -100% - 0 represent cell death. For example, a value of 40 represents 60% growth inhibition. A value of 0 means no net growth occurred over the course of the experiment. A value of -40 indicates 40% of cells at the beginning of the experiment died by the end of the experiment. A value of -100 means all cells are dead at the end of the experiment.
NCI-60 Human Tumor Cell Lines Screen was performed using the standard one-dose NCI protocol, which is described in more detail at https://dtp.cancer.gov/discovery_development/nci-60/default.htm.
Compounds with GIPRCNT values below 10 were considered active. Activity score was based on GIPRCNT using the following formula: […]
Score is 0 for GIPRCNT values of 100 or above, 50 for GIPRCNT values of 0, and 100 for GIPRCNT values of -100.

SMILES	growth
O=C(Nc1ccc(Cl)cc1)c1cc(NCc2cc(O)ccc2O)ccc1O	97.3%
C[C@H]1[C@H]2[C@H]3CC[C@@H]4[C@@]5(C)CC[C@H](O)C(C)(C)[C@@H]5CC[C@@]4(C)[C@]3(C)CC[C@]23CO[C@]1(C)[C@@H](C(=O)/C=C\c1ccco1)C3	97.4%
CCC(=O)Oc1ccc(/C(=C(\C)c2ccccc2)c2ccc(OCCN3CCCCC3)cc2)cc1	84.2%
COc1cc(/C=C\c2cc(/C=C\c3ccc(O)c(OC)c3)n(C(=O)COc3ccccc3)n2)ccc1O	12.7%
COc1ccc(/C=C/c2nc(Nc3cccc(NC(C)=O)c3)c3ccccc3n2)cc1	92.7%
O=C(Nc1cccc(C2=NCCN2)c1)c1ccc(-c2ccc(C(=O)Nc3cccc(C4=NCCN4)c3)cc2)cc1	138%
CCOC(=O)c1cc(C(=O)c2ccc(OC)c(OC)c2)n2c1ccc1ccccc12	154%
Cc1cc2nc3c4cc(C=O)ccc4n(CCN(C)C)c3nc2cc1C	23.2%
N#CC1C(C#N)C(C(=O)c2ccc(Br)cc2)N2c3ccccc3C=CC12 (stereo not given)	106%
COc1cccc2c1c1nc3cc(C)c(C)cc3nc1n2CCN(C)C	52.1%
COc1cc2c(c(O)c1Br)C(=O)c1c(O)cc(C[C@H](C)O)cc1[C@H]2[C@H]1c2cc(C[C@H](C)O)cc(O)c2C(=O)c2c1cc(OC)c(Br)c2O	37%
COc1ccc(/C=C/c2nc(Nc3ccc(S(=O)(=O)Nc4cc(C)on4)cc3)c3ccccc3n2)cc1	71.5%
CCOC(=O)CC1CSC(N/N=C/c2ccc(-n3cccn3)cc2)=N1 (stereo not given)	108%
O=C1Nc2ccc(F)cc2/C1=C\c1c(-c2ccccc2)nc2ccccn12	81%
CC/C(=C\c1ccc(OC)cc1)C(=O)c1ccc(OC)cc1	91.9%
CN1CCN(c2ccc(NC3=C(Cl)C(=O)c4ncccc4C3=O)cc2C(F)(F)F)CC1	-65.9% (active)
O=C(CNCCN1CCOCC1)N1c2cccc3cccc(c23)N(C(=O)CNCCN2CCOCC2)C1c1cn(-c2ccccc2)nc1-c1cccc([N+](=O)[O-])c1	108%
COc1cc2oc(-c3cccc(C(=O)Nc4ccc(Br)cc4)c3)cc(=O)c2c(OC)c1OC	62.5%
Nc1n[nH]c2cccc(C#Cc3cccc(C(=O)Nc4cc(CN5CCOCC5)cc(C(F)(F)F)c4)c3)c12	67.7%
O=C1c2ccc3c4c(ccc(c24)C(=O)N1CCCNCc1ccccc1)C(=O)N(CCCNCc1ccccc1)C3=O	-84.2% (active)

SMILES	growth
O=C(CCN1CCCC1)Nc1ccc2c(NCCc3ccccc3)c3ccccc3nc2c1	3.29% (active)
COc1cc(CC(=O)c2ccc(O)c(OC)c2)ccc1O	102%
C#Cc1cccc(NC(=O)c2cccc(NC(=O)CCl)c2)c1	-72.4% [8.25 µM] (active)
COc1cc(-c2n/c(=C\c3c(O)[nH]c4ccc(Cl)cc34)cc3c2=Nc2ccccc2-3)ccc1F	1.18% (active)
O=C1/C=C/[C@@H](O)[C@@H]2C[C@@H](O)C[C@H]2/C=C/CCC[C@H](CCc2cccc3ccccc23)O1	-0.338% (active)
COc1ccc(CNCCN2C(=O)c3ccc4c5c(ccc(c35)C2=O)C(=O)N(CCNCc2ccc(OC)c(OC)c2OC)C4=O)c(OC)c1OC	30.3%
O=C(Cc1ccc(/C=C/C(=O)c2nccs2)cc1)Nc1ccccc1	98.8%
COC(=O)/C=C1\S/C(=N\NC(=O)c2cc3ccc2/C=C\c2ccc(cc2)/C=C\3)N(c2ccccc2)C1=O	15.2%
COC1=CC(=O)c2ccccc2C1=O	94%
Cn1ccnc1C(=O)/C=C/c1ccc(CC(=O)Nc2ccc(F)cc2)cc1	71.9%
CC(=O)CCC(=O)OCc1cc(=O)c(O)co1	98.5%
COc1ccc(C(=O)NNc2nc(Cl)nc(N3CCN(C(c4ccccc4)c4ccccc4)CC3)n2)cc1	95%
C=C1C(=O)O[C@H]2[C@H]1CC/C(COC(=O)NCCc1c[nH]c3ccc(OC)cc13)=C\CC[C@@]1(C)O[C@@H]21	-13.1% (active)
c1ccc2cc(Cn3c(-c4cccc5ccccc45)[n+](Cc4ccc5ccccc5c4)c4c5ccccc5c5ccccc5c43)ccc2c1	-79.8% (active)
C=C1C(=O)O[C@H]2[C@H]1CC/C(CNC(=O)C(C)c1ccc(CC(C)C)cc1)=C\CC[C@@]1(C)O[C@@H]21 (stereo not given in full)	-61% (active)
O=c1c2c(c(=O)n1O)c1c3ccc[nH]c3nc1c1nc3[nH]cccc3c12	117%
S=c1cc(S)c2cc(Br)ccc2[nH]1	125%
O=C(Nc1ccccc1)Nc1ccc2cc3ccc(NC(=O)Nc4ccccc4)cc3nc2c1	114%
C=C1C(=O)O[C@H]2[C@H]1CC/C(COC(=O)NCc1c[nH]c3ccc(Cl)cc13)=C\CC[C@@]1(C)O[C@@H]21	-53.9% (active)
COc1cc2nc(-c3ccc(Cl)cc3)cc(OCCCN3CCC(O)CC3)c2cc1OC	92.2%

From PubChem BioAssay (NCI)
